Source: PMC7819943, “Rice protein-binding microarrays: a tool to detect cis-acting elements near promoter regions in rice”
Whole data set: some 39,000 sequences, median “fluorescence intensity (a.u.)” near 4,300, cut for the highest 2% near 39,000. What follows is part of a selection rich in the highest values, with near analogues and random picks from the rest.

Biological target: T1, OsSMF1 (Oryza sativa, UniProt Q6ZLB0 1-436)
T1 sequence: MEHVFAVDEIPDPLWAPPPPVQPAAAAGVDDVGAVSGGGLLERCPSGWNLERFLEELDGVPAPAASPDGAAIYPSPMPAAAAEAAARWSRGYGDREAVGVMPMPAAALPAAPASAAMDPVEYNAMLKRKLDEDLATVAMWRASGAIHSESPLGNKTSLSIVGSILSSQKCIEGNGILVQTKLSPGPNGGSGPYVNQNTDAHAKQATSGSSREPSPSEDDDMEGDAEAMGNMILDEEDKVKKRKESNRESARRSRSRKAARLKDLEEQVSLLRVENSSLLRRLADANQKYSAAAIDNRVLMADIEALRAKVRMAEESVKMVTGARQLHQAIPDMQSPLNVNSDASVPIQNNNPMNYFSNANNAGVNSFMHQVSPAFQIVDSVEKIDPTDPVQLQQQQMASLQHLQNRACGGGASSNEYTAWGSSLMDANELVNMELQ
Assay: protein-binding microarray (RPBM); PBS, 2% BSA, 51.3 ng/ul salmon testes DNA, 50 uM zinc acetate, 200 nM TF, 25 C, 1 h; high values mean tight binding
Settings: protein: recombinant; tags: N-terminal polyhistidine and DsRed monomer fusion (pET32a); chain copies: 2; label: CyDye5-dUTP incorporated in the synthesized complementary strand; 3' TTTTT single-stranded linker to array surface; dsDNA, one strand shown
Procedure, shortened: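 A custom Agilent array was converted to double-stranded form by primer extension with Cy5-dUTP and blocked with 2% BSA. Protein at 200 nM in PBS with 2% BSA, salmon testes DNA and 50 µM zinc acetate was applied for 1 h at 25 °C, followed by washing. The proteins were polyhistidine–DsRed N-terminal fusions of transcription factors, expressed in E. coli BL21-CodonPlus and Ni–NTA-purified. The binding signal is per-feature fluorescence intensity (arbitrary units) from an Axon 4000B scanner.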

Row | Sequence | binding signal
1 | TATGAAACCTGAAAACAACTTAACACGGGTGTCCTTCGTCCGGAGTCACCTAGTGCAG | 17500 fluorescence intensity (a.u.)
2 | CTTACCATCTCCCCAAGCGGGAGAGTGGACGTCATAATTTCGGAGTCACCTAGTGCAG | 45700 fluorescence intensity (a.u.)
3 | CTAGAATGAGTGTTATGGCAGAGTGGTAGATGCTTGAAAACGGAGTCACCTAGTGCAG | 29600 fluorescence intensity (a.u.)
4 | CACTCCCATTCCCATCCTCCACATCCCGCGCCATCGACCTCGGAGTCACCTAGTGCAG | 3400 fluorescence intensity (a.u.)
5 | ATGGGGAATCTGGCACCTTTGGCTACTGGTGATTCAGTGTCGGAGTCACCTAGTGCAG | 3510 fluorescence intensity (a.u.)
6 | ACATTTATTGCATCATTACATTCTGAAGTAATTTCAACATCGGAGTCACCTAGTGCAG | 3470 fluorescence intensity (a.u.)
7 | GCCCACAAGCGCTCGGCTCGAAACGCCACGTCACCACGCTCGGAGTCACCTAGTGCAG | 43800 fluorescence intensity (a.u.)
8 | CAAGTCCAAGAGCACCATAAGCTAGTGACACATAGAGCCCCGGAGTCACCTAGTGCAG | 4140 fluorescence intensity (a.u.)
9 | ATTTAGTGCTAAATATGTAGTTTCATGATACATCATGTTACGGAGTCACCTAGTGCAG | 3850 fluorescence intensity (a.u.)
10 | AGATGGGCTTGAGAATGTGATGTCTCGTTTAATTGGGCCCCGGAGTCACCTAGTGCAG | 3310 fluorescence intensity (a.u.)
11 | ATGTGTAATGACATGACTAGGCATTCCCTTCAGTTAGTCTCGGAGTCACCTAGTGCAG | 9940 fluorescence intensity (a.u.)
12 | ATTGAAAATTTTGTTTGAGTGCACATCGTGTGCATTTTATCGGAGTCACCTAGTGCAG | 8920 fluorescence intensity (a.u.)
13 | CTGCGCGTAGAAGTGACGCAAGAAGGCAGCGGGCCCACTACGGAGTCACCTAGTGCAG | 3230 fluorescence intensity (a.u.)
14 | TTAATACAAATCCGTTGCATCACACGAGTCATATGCTAGTCGGAGTCACCTAGTGCAG | 5010 fluorescence intensity (a.u.)
15 | TGGCGGTTTGGAAGGCGGTTTTGGCTGACGTGGCGTCTACCGGAGTCACCTAGTGCAG | 43800 fluorescence intensity (a.u.)
16 | GAGAGAGAGAGAGGGATTTCCCCTTGGCTCCGCGTCGATACGGAGTCACCTAGTGCAG | 3520 fluorescence intensity (a.u.)
17 | GGAGGGTGGGGTAGGAGAGGATGCGGCGGGCGCCATGGCTCGGAGTCACCTAGTGCAG | 3450 fluorescence intensity (a.u.)
18 | GTGGAGGCGAGGCGGCGAGAGGCGGGTAGCAGTGGAGGAGCGGAGTCACCTAGTGCAG | 3430 fluorescence intensity (a.u.)
19 | TCCATGTATATTACATCATGGGGTTATGTAACATCACTGACGGAGTCACCTAGTGCAG | 8280 fluorescence intensity (a.u.)
20 | TGATCAATCAAGAAGACGATCGTGCCGATATCATGGCACCCGGAGTCACCTAGTGCAG | 3940 fluorescence intensity (a.u.)
21 | ATAATGCATTTAGTATTGCCACCCTGTACTAATAGATGTTCGGAGTCACCTAGTGCAG | 3810 fluorescence intensity (a.u.)

Row | Sequence | binding signal
22 | CGAAATAAGTAATTTACAGGGCTTTCTCTCTCTCGCTCACCGGAGTCACCTAGTGCAG | 64400 fluorescence intensity (a.u.)
23 | AAAACACAGGAATGGTCGTTTGATTGGAGCGCAGGAGAAACGGAGTCACCTAGTGCAG | 64900 fluorescence intensity (a.u.)
24 | CATCATCATCTCTTCTCCTCTCTCTCTCTCTTTCCTTTTCCGGAGTCACCTAGTGCAG | 8580 fluorescence intensity (a.u.)
25 | AATAGTAGGCTATAAGCCGGCTAAATGCTGAGGTGGAGGACGGAGTCACCTAGTGCAG | 5420 fluorescence intensity (a.u.)
26 | GGGCCAAAACAAAGCCAGCGTGCAACCCTCGACAAAGCACCGGAGTCACCTAGTGCAG | 4110 fluorescence intensity (a.u.)
27 | GCACAGGCTTGACACCAGTCGAGCCGAGCCGAAACCCCGTCGGAGTCACCTAGTGCAG | 3270 fluorescence intensity (a.u.)
28 | GGTCCACCCGAATCGGAGTCAGCCAGCCAAGCCACCTAATCGGAGTCACCTAGTGCAG | 4780 fluorescence intensity (a.u.)
29 | TGGAGAGGGAACCAACAACAAACAACCAGCTGCCTCGCCGCGGAGTCACCTAGTGCAG | 47200 fluorescence intensity (a.u.)
30 | TTGGCTTCTTCAACTTACGTTACCCAATGCATTATATTTGCGGAGTCACCTAGTGCAG | 4300 fluorescence intensity (a.u.)
31 | GTTATATCTCACGTGTCAAAATTCCTATGATTTTCAGTAACGGAGTCACCTAGTGCAG | 4700 fluorescence intensity (a.u.)
32 | ACATTATCATGTCACGTCGTCGCGTAATCATGGGTACCCACGGAGTCACCTAGTGCAG | 4200 fluorescence intensity (a.u.)
33 | ATACAGTAAATATTTGCTAATGACGGATTAATTAGGCTTACGGAGTCACCTAGTGCAG | 3790 fluorescence intensity (a.u.)
34 | TACTTCTACCTACCTTACCAAGTCCTGACAGTTACAACGTCGGAGTCACCTAGTGCAG | 55400 fluorescence intensity (a.u.)
35 | TCAGAATGCGTGTGATGTAAAAGTTCGAGAAGACTTTGTTCGGAGTCACCTAGTGCAG | 3210 fluorescence intensity (a.u.)
36 | CCAGGCACCGACCTGTAGTTGCATCAGCAAACCATGGCTGCGGAGTCACCTAGTGCAG | 4690 fluorescence intensity (a.u.)
37 | CTCCTCTCCTCCCTCCTCGACTTCTCCGCTTTCTCCGCCTCGGAGTCACCTAGTGCAG | 3230 fluorescence intensity (a.u.)
38 | TTATTTTAGTGCCACGTAAGCGACACGTCGATGCCACATGCGGAGTCACCTAGTGCAG | 23000 fluorescence intensity (a.u.)
39 | CGCCGCTGCCGCCAAACCGTCGGTGGAGAAGGCCTACCGGCGGAGTCACCTAGTGCAG | 59200 fluorescence intensity (a.u.)
40 | CAGAGTTCCGTTCTGAATTTCTGGTGAGTCATCTGCTGAACGGAGTCACCTAGTGCAG | 8920 fluorescence intensity (a.u.)
41 | CTGTCCATTGATCTGTCCCTGGCAGCGACGTGACGTCCCACGGAGTCACCTAGTGCAG | 4890 fluorescence intensity (a.u.)
42 | TGAAAATATATTCAATTATTGATTCGATAAAACTAATTTACGGAGTCACCTAGTGCAG | 3460 fluorescence intensity (a.u.)
